Compounds without any hit were thinned out: in the full panel of roughly 79,000, 15% have a hit. The source made the active and inactive calls. Rule as the data show it: active = growth inhibition above about 70%; inactive = the rest.
Assays:
[1] = NCI Yeast Anticancer Drug Screen. Data for the rad52 strain (AID 147);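 also: 0% = growth of vehicle-treated control cultures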; settings: S. cerevisiae rad52 mutant growth inhibition, stronger effect = higher value
Summary of the method: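 Screen used a yeast mutant impaired in DNA repair. After compound exposure, growth was measured. Values reflect inhibition compared with vehicle-treated cells.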

[2] = NCI Yeast Anticancer Drug Screen. Data for the wt1 strain (AID 149);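 also: 0% = growth of vehicle-treated wt1 cultures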; settings: S. cerevisiae wt1 strain (SPY 50644) growth inhibition, stronger effect = higher value
Summary of the method: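 Growth inhibition read against vehicle controls after compound exposure of the wt1 yeast strain.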

[3] = NCI Yeast Anticancer Drug Screen. Data for the rad50EPP+ strain (AID 151);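 also: 0% = growth of vehicle-treated control cultures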; settings: S. cerevisiae rad50 mutant strain, stronger effect = higher value
Summary of the method: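 Exposing the rad50EPP+ strain to each compound, growth was compared with vehicle-only cultures to give inhibition.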

[4] = NCI Yeast Anticancer Drug Screen. Data for the rad50 strain (AID 155);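 also: 0% = growth of vehicle-only cultures of the same strain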; settings: S. cerevisiae rad50 strain growth inhibition, stronger effect = higher value
Summary of the method: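 Readout: growth inhibition relative to vehicle-treated cultures. Compound exposure was carried out in a genetically defined yeast strain deficient in DNA damage repair.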

[5] = NCI Yeast Anticancer Drug Screen. Data for the mec2-1 strain (AID 157); settings: S. cerevisiae mec2-1 strain, stronger effect = higher value
Summary of the method: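 Readout is yeast growth inhibition, normalised to vehicle-treated controls, in the mec2-1 strain exposed to compound.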

[6] = NCI Yeast Anticancer Drug Screen. Data for the rad14 strain (AID 159);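 also: 0% = growth of vehicle-treated control cultures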; settings: S. cerevisiae rad14 strain growth inhibition, stronger effect = higher value
Summary of the method: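 Growth inhibition vs vehicle controls; genetically altered yeast strain (DNA damage repair defect) treated with test compounds.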

[7] = NCI Yeast Anticancer Drug Screen. Data for the sgs1 mgt1 strain (AID 161);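 also: 0% = growth of cultures given vehicle only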; settings: S. cerevisiae sgs1 mgt1 strain, stronger effect = higher value
Summary of the method: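 Yeast cells carrying a defined DNA-repair defect were exposed to test compounds. Growth inhibition was measured relative to vehicle-treated controls.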

[8] = NCI Yeast Anticancer Drug Screen. Data for the CLN2oe strain (AID 163);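 also: 0% = growth of vehicle-only control cultures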; settings: S. cerevisiae CLN2oe strain, stronger effect = higher value
Summary of the method: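 Values reflect how much compound exposure reduced yeast growth, referenced to vehicle-exposed cells. Assay organism is a strain with a defined genetic change affecting cell-cycle control.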

[9] = NCI Yeast Anticancer Drug Screen. Data for the cln2 rad14 strain (AID 165);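 also: 0% = growth equal to vehicle treated cultures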; settings: S. cerevisiae cln2 rad14 strain, stronger effect = higher value
Summary of the method: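 Relative to vehicle controls, growth inhibition of compound-treated cln2 rad14 yeast was recorded.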

[10] = NCI Yeast Anticancer Drug Screen. Data for the bub3 strain (AID 167); settings: S. cerevisiae bub3 mutant strain, stronger effect = higher value
Summary of the method: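 Readout: yeast growth inhibition, expressed relative to vehicle-only wells. The test organism is a mutant strain from a panel with lesions in DNA repair or checkpoint genes.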

[11] = NCI Yeast Anticancer Drug Screen. Data for the wt2 strain (AID 169);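 also: 0% = growth of vehicle-treated yeast cultures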; settings: S. cerevisiae wt2 strain growth inhibition, stronger effect = higher value
Summary of the method: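 Values express reduction in yeast growth under compound treatment, referenced to vehicle-treated cells.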

[12] = NCI Yeast Anticancer Drug Screen. Data for the mlh1 strain (AID 171);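 also: 0% = growth of vehicle-treated control cultures of the same strain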; settings: S. cerevisiae mlh1 strain growth inhibition, stronger effect = higher value
Summary of the method: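 Steps: expose the defined-mutant yeast strain to compound; expose a parallel culture to vehicle; measure growth; express compound effect as inhibition relative to the vehicle culture.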

[13] = NCI Yeast Anticancer Drug Screen. Data for the sgs1 strain (AID 173);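 also: 0% = growth of vehicle-only control cultures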; settings: S. cerevisiae sgs1 mutant, stronger effect = higher value
Summary of the method: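 Treat defined-mutant yeast with compound; measure growth; calculate inhibition relative to vehicle-treated cells.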

[14] = NCI Yeast Anticancer Drug Screen. Data for the mlh1 rad18 strain (AID 175); settings: S. cerevisiae mlh1 rad18 strain growth inhibition, stronger effect = higher value
Summary of the method: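 Test agents were incubated with a yeast strain of defined genotype (DNA damage repair defect). Inhibition of growth was derived by comparison with vehicle-exposed cultures.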

[15] = NCI Yeast Anticancer Drug Screen. Data for the rad18 strain (AID 177); settings: S. cerevisiae rad18 mutant growth inhibition, stronger effect = higher value
Summary of the method: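 A genetically defined yeast mutant impaired in DNA damage repair was treated with test compounds, then its growth was measured against cultures receiving vehicle alone.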

[16] = NCI Yeast Anticancer Drug Screen. Data for the mgt1 strain (AID 153); settings: S. cerevisiae mgt1 mutant growth inhibition, stronger effect = higher value
Summary of the method: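 Genetically defined yeast (mgt1) treated with compound; inhibition of growth expressed against vehicle-treated controls.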

[17] = at 5.0 µM (retest, dose inferred, filed as 0.5)
[18] = at 50.0 µM (retest, dose inferred, filed as 5.0)

Measured: growth inhibition

O=CC1(F)CC1(c1ccccc1)c1ccccc1 (stereo not drawn)
active: [1]; at 100.0 µM 81% | [2]; at 100.0 µM 73% | [4]; at 100.0 µM 94% | [5]; at 100.0 µM 87% | [6]; at 100.0 µM 80% | [10]; at 100.0 µM 89% | [11]; at 100.0 µM 98% | [12]; at 100.0 µM 94% | [13]; at 100.0 µM 98% | [15]; at 100.0 µM 94%
inactive: [1]; at 1.2 µM -2% | [1]; at 3.7 µM -4% | [1]; at 11.0 µM -2% | [1]; at 33.0 µM 1% | [2]; at 1.2 µM -1% | [2]; at 3.7 µM -1% | [2]; at 11.0 µM -4% | [2]; at 33.0 µM -1% | [3]; at 1.2 µM -1% | [3]; at 3.7 µM 0% | [3]; at 11.0 µM 5% | [3]; at 33.0 µM 10% | [3]; at 100.0 µM 17% | [4]; at 1.2 µM 0% | [4]; at 3.7 µM -46% | [4]; [17] -3% | [4]; at 11.0 µM 18% | [4]; at 33.0 µM 5% | [4]; [18] 17% | [4]; at 50.0 µM 27.8% | [5]; at 1.2 µM -3% | [5]; at 3.7 µM -3% | [5]; [17] 6% | [5]; at 11.0 µM -2% | [5]; at 33.0 µM 4% | [5]; [18] 21% | [5]; at 50.0 µM 21% | [6]; at 1.2 µM 0% | [6]; at 3.7 µM 1% | [6]; at 11.0 µM 2% | [6]; at 33.0 µM 7% | [7]; [17] -2% | [7]; [18] 53% | [7]; at 50.0 µM 55.6% | [8]; at 1.2 µM -2% | [8]; at 3.7 µM 1% | [8]; at 11.0 µM 2% | [8]; at 33.0 µM 1% | [8]; at 100.0 µM 25% | [9]; [17] -1% | [9]; [18] 2% | [9]; at 50.0 µM 23.8% | [10]; at 1.2 µM -2% | [10]; at 3.7 µM -4% | [10]; [17] -3% | [10]; at 11.0 µM -6% | [10]; at 33.0 µM -4% | [10]; [18] 11% | [10]; at 50.0 µM 5.65% | [11]; at 1.2 µM -1% | [11]; at 3.7 µM 6% | [11]; at 11.0 µM -2% | [11]; at 33.0 µM 2% | [12]; at 1.2 µM -2% | [12]; at 3.7 µM -3% | [12]; at 11.0 µM -3% | [12]; at 33.0 µM 2% | [13]; at 1.2 µM -2% | [13]; at 3.7 µM -1% | [13]; at 11.0 µM 3% | [13]; at 33.0 µM 22% | [14]; [17] -1% | [14]; [18] 14% | [14]; at 50.0 µM 14.2% | [15]; at 1.2 µM -6% | [15]; at 3.7 µM 2% | [15]; at 11.0 µM 3% | [15]; at 33.0 µM 13%

CN(C)N=Nc1ccc(N(C)C)cc1
active: [14]; [18] 77% | [14]; at 50.0 µM 70.3%
inactive: [1]; at 1.2 µM -1% | [1]; at 3.7 µM 1% | [1]; at 11.0 µM 4% | [1]; at 33.0 µM 16% | [1]; at 100.0 µM 53% | [2]; at 1.2 µM 1% | [2]; at 3.7 µM -4% | [2]; at 11.0 µM -3% | [2]; at 33.0 µM -2% | [2]; at 100.0 µM 5% | [3]; at 1.2 µM 4% | [3]; at 3.7 µM 8% | [3]; at 11.0 µM 31% | [3]; at 33.0 µM 53% | [3]; at 100.0 µM 55% | [16]; at 1.2 µM -3% | [16]; at 3.7 µM -3% | [16]; at 11.0 µM -1% | [16]; at 33.0 µM 19% | [16]; at 100.0 µM 12% | [5]; at 1.2 µM 2% | [5]; at 3.7 µM 3% | [5]; [17] -9% | [5]; at 11.0 µM 3% | [5]; at 33.0 µM 7% | [5]; [18] -9% | [5]; at 50.0 µM 16.4% | [5]; at 100.0 µM 9% | [6]; at 1.2 µM -1% | [6]; at 3.7 µM 0% | [6]; at 11.0 µM 2% | [6]; at 33.0 µM 3% | [6]; at 100.0 µM 7% | [7]; [17] 2% | [7]; [18] 51% | [7]; at 50.0 µM 20.9% | [8]; at 1.2 µM -2% | [8]; at 3.7 µM -5% | [8]; at 11.0 µM -2% | [8]; at 33.0 µM -2% | [8]; at 100.0 µM -1% | [9]; [17] 2% | [9]; [18] 8% | [9]; at 50.0 µM 44.1% | [10]; at 1.2 µM 0% | [10]; at 3.7 µM -3% | [10]; [17] 18% | [10]; at 11.0 µM -7% | [10]; at 33.0 µM -5% | [10]; [18] 33% | [10]; at 50.0 µM 12.3% | [10]; at 100.0 µM 3% | [11]; at 1.2 µM -1% | [11]; at 3.7 µM -1% | [11]; at 11.0 µM 0% | [11]; at 33.0 µM 2% | [11]; at 100.0 µM 13% | [12]; at 1.2 µM -2% | [12]; at 3.7 µM -3% | [12]; at 11.0 µM 1% | [12]; at 33.0 µM 3% | [12]; at 100.0 µM 10% | [14]; [17] 23% | [15]; at 1.2 µM 1% | [15]; at 3.7 µM 1% | [15]; at 11.0 µM -15% | [15]; at 33.0 µM 11% | [15]; at 100.0 µM 29%

CCCCN(CCCC)c1ccc(N=Nc2ccc(S(=O)(=O)O)cc2)cc1
inactive: [1]; at 1.2 µM 21% | [1]; at 3.7 µM 48% | [1]; at 11.0 µM 40% | [2]; at 1.2 µM -9% | [2]; at 3.7 µM 2% | [2]; at 11.0 µM 33% | [3]; at 1.2 µM 10% | [3]; at 3.7 µM 8% | [3]; at 11.0 µM 48% | [4]; at 1.2 µM 16% | [4]; at 3.7 µM 14% | [4]; [17] 63% | [4]; at 11.0 µM 38% | [5]; at 1.2 µM 32% | [5]; at 3.7 µM 43% | [5]; [17] 52%
active: [1]; at 33.0 µM 89% | [1]; at 100.0 µM 90% | [2]; at 33.0 µM 97% | [2]; at 100.0 µM 97% | [3]; at 33.0 µM 84% | [3]; at 100.0 µM 87% | [4]; at 33.0 µM 92% | [4]; [18] 99% | [4]; at 50.0 µM 87.7% | [4]; at 100.0 µM 93% | [5]; at 11.0 µM 77% | [5]; at 33.0 µM 97% | [5]; [18] 98% | [5]; at 50.0 µM 90.7%
